An excerpt weighted towards active compounds, which were near 0.89% of everything screened.
CBFb-RUNX1 inh: qHTS Assay for Compounds Blocking the Interaction Between CBF-beta and RUNX1 for the Treatment of Acute Myeloid Leukemia | 230,000 tested, under 10 active | AlphaScreen CBFb-His/RUNX1-biotin binding, biochemical | AID 1477, 2009 | Runt-related transcription factor 1 (Homo sapiens) + Core-binding factor subunit beta … | Potency, µM (series often up to 59.8 µM), usual class: inhibitors
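CBF-beta (His) and RUNX1 (biotin), 30 nM each; 20 min preassociation; + compound, 15 min; + beads 50 ng each (Ni, streptavidin), 90 min; RT; AlphaScreen read.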
CtBP-E1A blk: qHTS Assay for Inhibitors of the CtBP/E1A Interaction; CtBP / adenovirus E1A interaction (AlphaScreen); activity change, % (test concentration not listed); AID 651724, 2012; AlphaScreen GST-E1A/His-CtBP binding, 1536-well; hits give low values; actives 0.49% (n = 340,000); in the data active = activity change below about -65%; inconclusive = mostly about -30% to -63%
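GST-E1A and His-tagged CtBP (125 nM each as 5X stock) were preincubated with pin-transferred compound for 2 h at 37 °C in the dark, then glutathione donor and nickel acceptor beads were added for 1 h before AlphaScreen reading.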
L3MBTL1 inh-1: qHTS Assay for the Inhibitors of L3MBTL1. Lethal(3)malignant brain tumor-like protein 1 (Homo sapiens), Q9Y468. AlphaScreen L3MBTL1–H3K9me1 peptide binding. Potency, µM (titrated, usually from 57.1 µM), most hits filed as inhibitors. actives 0.66% (n = 230,000). AID 485360, 2010; also: nearly all actives have a fitted effect of over 60% in size
Target sequence (Q9Y468 whole entry, looked up): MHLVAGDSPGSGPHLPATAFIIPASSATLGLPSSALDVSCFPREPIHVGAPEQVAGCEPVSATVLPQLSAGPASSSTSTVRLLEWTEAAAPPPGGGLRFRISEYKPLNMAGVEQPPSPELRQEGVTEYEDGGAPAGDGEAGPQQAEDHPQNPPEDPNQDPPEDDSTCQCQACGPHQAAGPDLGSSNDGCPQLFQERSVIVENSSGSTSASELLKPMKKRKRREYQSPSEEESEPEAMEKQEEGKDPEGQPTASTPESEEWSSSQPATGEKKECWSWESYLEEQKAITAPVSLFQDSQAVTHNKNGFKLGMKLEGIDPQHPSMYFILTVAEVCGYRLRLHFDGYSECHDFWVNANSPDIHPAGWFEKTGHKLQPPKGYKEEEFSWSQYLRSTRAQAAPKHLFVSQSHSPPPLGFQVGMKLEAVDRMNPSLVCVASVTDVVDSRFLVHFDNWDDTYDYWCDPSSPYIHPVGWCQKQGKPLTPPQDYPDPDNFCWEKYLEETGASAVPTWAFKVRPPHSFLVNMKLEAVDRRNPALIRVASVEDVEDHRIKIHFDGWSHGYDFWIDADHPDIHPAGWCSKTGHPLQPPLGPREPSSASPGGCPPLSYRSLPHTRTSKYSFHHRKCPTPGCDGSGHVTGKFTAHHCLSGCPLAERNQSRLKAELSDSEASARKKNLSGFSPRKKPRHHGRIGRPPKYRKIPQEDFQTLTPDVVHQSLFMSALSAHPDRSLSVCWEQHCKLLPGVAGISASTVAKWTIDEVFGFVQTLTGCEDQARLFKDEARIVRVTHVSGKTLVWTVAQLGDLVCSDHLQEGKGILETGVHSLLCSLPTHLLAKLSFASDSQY
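Displacement of a biotinylated histone H3(1-15) peptide monomethylated at Lys9 (75 nM) from L3MBTL1 (50 nM) was measured by AlphaScreen after a 30 min room-temperature compound incubation; cefsulodin titration served as intraplate control.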
Eya2 inh: qHTS Assay for Inhibitors of the Phosphatase Activity of Eya2 | Protein phosphatase EYA2 (Homo sapiens), O00167 | recombinant Eya2, OMFP fluorescence dephosphorylation (OMFP is methylfluorescein phosphate) | Potency, µM (titrated, usually from 76.9 µM), actives largely listed as inhibitors | actives 0.006% (n = 330,000)
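Eya2 protein (added as 0.2 uM solution) was preincubated with compound for 10 min at ambient temperature in 50 mM HEPES pH 7.5, 50 mM NaCl, 5 uM MgCl2, 0.05% BSA, 1 mM DTT. OMFP (added at 50 uM) then reacted 10 min; fluorescence read at 485/525 nm.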
Six1-Eya2 inh: qHTS Assay for Inhibitors of the Six1/Eya2 Interaction. AID 651725, 2012. Homeobox protein SIX1 (Homo sapiens) + Protein phosphatase EYA2 (Homo sapiens), …. AlphaScreen GST-Six1/His-Eya2 binding, biochemical; hits give low values. activity change, % (concentration not given with the values). actives 0.56% (n = 360,000); in the data active = activity change below about -65%; inconclusive = mostly about -30% to -63%
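Six1/Eya2 binding was read as AlphaScreen signal after compounds were pinned into GST-Six1 plus His-tagged Eya2 (5X stock 250/500 nM) in pH 8.0 Tris/NaCl/TCEP buffer, beads added, then incubated 1 h, 37 C, dark.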
MBNL1-CUG inh: qHTS Assay for Inhibitors of MBNL1-poly(CUG) RNA binding; Potency, µM (highest dose often 57.5 µM), hits mostly inhibitors; Muscleblind-like protein 1 (Homo sapiens), Q9NR56; TR-FRET MBNL1-His/biotin-(CUG)12 binding, 665/545 ratio; actives 0.036% (n = 280,000); active = well fitted inhibition curve with a large enough effect in the signal ratio, with a control signal flat, not every such curve was filed as active; inconclusive = small, poorly fitted or top-dose-only effect, or effect the other way, or a change in a side signal; inactive = no such curve, though single readings can be large or run the other way; the % refers to the signal ratio
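MBNL1-His + Biotin-(CUG)12, cpd titration 92 nM–58 uM; Tb anti-His Ab 0.055 ng/ul, SA-XL665 5 nM (final); 60 min RT; ratiometric 665/545 nm, Ex 340 nm; normalized to buffer and full-complex controls.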
L3MBTL1 inh-2: qHTS Assay for the Inhibitors of L3MBTL1: Hit Validation. L3MBTL1 methyl-lysine binding inhibition, biochemical qHTS. Potency, µM, hits mostly inhibitors. shares compounds with L3MBTL1 inh-1. actives 91% (n = 500); also: nearly all actives have a fitted effect of over 70% in size
L3MBTL1 ctr: qHTS Assay for the Inhibitors of L3MBTL1: Hit Validationin AlphaScreen Counterscreen; shares compounds with L3MBTL1 inh-1; AlphaScreen counterscreen, signal inhibition; Potency, µM (highest dose often 57.1 µM), usual class: inhibitors; 500 tested, under 10 active; AID 602224, 2012
Numbers stand for hits. Unless noted, calls follow the shape of the dose curve; as a rule, active = well fitted curve in the direction sought with a large enough effect; inconclusive = small, poorly fitted or top-dose-only effect, or another doubt; inactive = no such curve, though single readings can be large; an effect the other way counts as inactive or inconclusive.

For O=C(c1ccccc1)c1ccc2nc(-c3ccco3)c(-c3ccco3)nc2c1 the results were CBFb-RUNX1 inh inconclusive, CtBP-E1A blk inactive, L3MBTL1 inh-1 7.9µM, Eya2 inh inactive, Six1-Eya2 inh inconclusive, MBNL1-CUG inh inconclusive, L3MBTL1 inh-2 7.5 and L3MBTL1 ctr inactive.
Screening O=C(CCN1C(=O)C2CCCCC2C1=O)Nc1ccc(F)c(F)c1F (stereo not drawn) returned CBFb-RUNX1 inh inactive, CtBP-E1A blk inactive, Eya2 inh inactive, Six1-Eya2 inh inactive and MBNL1-CUG inh inactive.
COc1ccccc1-c1nnc(SC(C)C(=O)Nc2ccc(C(N)=O)cc2)o1 (stereo not drawn) was read as CtBP-E1A blk inactive, L3MBTL1 inh-1 inactive, Eya2 inh inactive and Six1-Eya2 inh inactive.
`Cc1ccnc(Cc2ccccc2)n1` gave CtBP-E1A blk inactive, Eya2 inh inactive, Six1-Eya2 inh inactive and MBNL1-CUG inh inactive.
COC(=O)Cc1cc(=O)n(-c2nc3ccccc3[nH]2)[nH]1 was read as CtBP-E1A blk -86, L3MBTL1 inh-1 13µM, Eya2 inh inactive, Six1-Eya2 inh -92, MBNL1-CUG inh inactive, L3MBTL1 inh-2 6.7 and L3MBTL1 ctr inconclusive.
